Measurements reported in PubChem BioAssay (EPA / NIEHS).
“And” between values parts separate entries of the source, which are not always exact repeats. Equal entries are not always repeated. Inconclusive results are not listed. A structure can be active in one record and inactive in another. The source made the active and inactive calls. How the source made its calls: active means hit-call score of the fitted dose curve at least 0.9, where 1 is the maximum; inconclusive means response in the unintended direction; inactive means score below 0.9.

experiment: TOX21_p53_BLA_p4_viability: Viability Assessment in the Tox21 HCT-116 p53 Agonism Beta-lactamase Assay, Phase 4 (AID 2283597);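 further: hits lower the luminescence signal meaning cytotoxicity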
Description: TOX21_p53_BLA_p4 is a cell-based, single-readout assay that uses HCT116, a human intestinal cell line, […] in a 1536-well plate.TOX21_p53_BLA_p4_viability is an assay readout measuring cellular ATP content and detected with CellTiter-Glo Luciferase-coupled ATP quantitation.TOX21_p53_BLA_p4_viability used a type of viability reporter where loss-of-signal activity can be used to understand changes in the cell viability. Furthermore, this assay endpoint can be referred to as a secondary readout, because this assay has produced multiple assay endpoints where this one serves a viability function. To generalize the intended target to other relatable targets, this assay endpoint is annotated to the cell cycle intended target family, where the subfamily is cytotoxicity.
Thawing Method: Place 14 mL of pre-warmed thaw medium into a 15 mL of conical tub. Remove the vial of cells to be thawed from liquid nitrogen and thaw rapidly by placing at 37C in a water bath with gentle agitation for 1-2 minutes. Decontaminate the vial by wiping with 70% ethanol before opening in a biological safety cabinet. Transfer the vial contents drop-wise into 14 mL of thaw medium in a sterile 15-mL conical tub. Centrifuge cells at 900 rpm for 4 minutes and resuspend in thaw medium. Transfer contents to the T75 tissue culture flask containing Thaw Medium and place flask in a humidified 37C/5% CO2 incubator. Switch to growth medium at first passage.Propagation Method: Aspirate medium, rinse once in DPBS, add 0.25% Trypsin/EDTA and swirl to coat the cell evenly. Add an equal volume of Growth Medium to inactivate Trypsin after 2-3 minutes incubation at 37C. Centrifuge cells at 900 rpm for 4 minutes and resuspend in growth medium. Cell should be passage or fed at least twice a week.Assay Protocol: Harvest cells from culture in growth medium and resuspend in assay medium. 2.2 Dispense 4000 cells/5 uL/well into 1536-well black/clear bottom plates using a Multidrop dispenser. After the cells were incubated at 37C for 5 hours, 23 nL of compounds dissolved in DMSO were transferred to the assay plate by a PinTool resulting in a 217-fold dilution. Incubate the plates for 16 hours at 37C, 5% CO2. Add 1 uL of 6X LiveBLAzer FRET B/G (CCF4-AM) Substrate Mixture to each well using a BioRAPTR dispenser and incubate the plates at room temperature for 2 hours. Measure fluorescence intensity at 460 and 530 nm emission and 405 nm excitation by an Envision detector. Data is expressed as the ratio of 460nm/530nm emissions. Add 4 uL of Cell-titer Glo to each well using BioRAPTR and incubate the plates at room temperature for […]. For cell viability readout that measures cytotoxicity, 4 ul/well of CellTiter-Glo reagent was added into the assay plates using a Flying Reagent Dispenser. After 30 min incubation at room temperature, the luminescence intensity in the plates was measured using a ViewLux plate reader.

Compound | outcome | AC50
O=C(C=Cc1ccccc1)OCCCc1ccccc1 | inactive | 
CCC(C)(CCCC(C)C)OC(C)=O (stereo not given) | inactive | 
CC(C)OB(OC(C)C)OC(C)C | inactive | 
O=Cc1ccccc1O | inactive | 
O=C(OCc1ccccc1)c1ccccc1O | inactive | 
COC(=O)C(C)Oc1ccc(Oc2ncc(C(F)(F)F)cc2Cl)cc1 (stereo not given) | inactive | 
CC(C)COC(=O)c1ccccc1O | inactive | 
CC(=O)Nc1cc(S(=O)(=O)O)cc2cc(S(=O)(=O)O)c(N=Nc3ccccc3)c(O)c12 | inactive | 
CC(=O)c1ccc2ccccc2c1 | inactive | 
CC(O)COCC(C)O (stereo not given) | inactive | 
CC/C=C\C#N | inactive | 
C=C(C)C(=O)OCCN(C)C | inactive | 
CCCO | inactive | 
CCCCCCCCCCCCS | inactive | 
CN1CCc2cccc3c2[C@H]1Cc1ccc(O)c(O)c1-3 | inactive | 35.5 µM (active) and 44.9 µM (active)
C[C@]12CC[C@@H]3c4ccc(O)cc4CC[C@H]3[C@@H]1CC[C@@H]2O | inactive | 
CC1(C)CC(N)CC(C)(CN)C1 (stereo not given) | inactive | 
O=[N+]([O-])c1cc(N(CCO)CCO)ccc1NCCO | inactive | 
CC(=O)CCC=C(C)CCC=C(C)C | inactive | 

Compound | outcome | AC50
CC/C=C\CCOC(=O)C(C)C | inactive | 
CCCCCCCC(=O)N(C)C | inactive | 
C=C1CC/C=C(\C)CC[C@@H]2[C@@H]1CC2(C)C | inactive | 
CCCCCCCCCCCCCC(=O)OCC | inactive | 
CCCCCCCCCCOC(=O)c1ccccc1C(=O)OCCCCCCCC | inactive | 
Cc1ccncc1 | inactive | 
O=C(Nc1cccc(Cl)c1)OCC#CCCl |  | 56.1 µM (active)
CCCCCCCC1CCCC1=O (stereo not given) | inactive | 
C[C@H](CCC(=O)O)[C@H]1CC[C@H]2[C@@H]3CC[C@@H]4C[C@H](O)CC[C@]4(C)[C@H]3CC[C@]12C | inactive | 13.5 µM (active)
CC1=CC(=O)[C@H]2C[C@@H]1C2(C)C | inactive | 
CCCCCCCOC(C)=O | inactive | 
CC/C(=C(\c1ccccc1)c1ccc(OCCN(C)C)cc1)c1ccccc1 | inactive | 22.9 µM (active) and 46.5 µM (active) and 32.3 µM (active)
C[Si]1(C)N[Si](C)(C)N[Si](C)(C)N1 | inactive | 
COc1ccc(OC)cc1 | inactive | 
S=c1[nH][nH]c(=S)s1 | inactive | 
CC1=CCC(C(C)(C)O)CC1 (stereo not given) | inactive | 
CCCCCCOC(C)=O |  | 24.9 µM (active)
C=C(C)C(N)=O | inactive | 
